What all share (type): functional
Assay [1] has as its target Solute carrier family 2, facilitated glucose transporter member 1 (Homo sapiens) (UniProt P11166). Briefly: ST_JUDE_LEISH: Cytotoxicity at 2uM final concentration against transgenic Leishmania Mexicana promastigotes LmGLUT1 that are glucose transport deficient and complemented with the human glucose transporter GLUT1. Activity is measured by DNA content using SYBR green in vitro.

Assay [2] addresses Hexose transporter 1 (Plasmodium falciparum) (UniProt O97467). As to the kind of experiment: ST_JUDE_LEISH: Cytotoxicity at 2uM final concentration against transgenic Leishmania Mexicana promastigotes LmPfHT that are glucose transport deficient and complemented with the Plasmodium falciparum hexose transporter. Activity is measured by DNA content using SYBR green in vitro.
Assay [3] concerns the target Glucose transporter (Leishmania mexicana) (UniProt O61059). Briefly: ST_JUDE_LEISH: Cytotoxicity at 2uM final concentration against transgenic Leishmania Mexicana promastigotes LmGT2 that are glucose transport deficient and complemented with the L. Mexicana glucose transporter 2. Activity is measured by DNA content using SYBR green in vitro.

Chain of Solute carrier family 2, facilitated glucose transporter member 1 (Homo sapiens) (P11166 whole entry): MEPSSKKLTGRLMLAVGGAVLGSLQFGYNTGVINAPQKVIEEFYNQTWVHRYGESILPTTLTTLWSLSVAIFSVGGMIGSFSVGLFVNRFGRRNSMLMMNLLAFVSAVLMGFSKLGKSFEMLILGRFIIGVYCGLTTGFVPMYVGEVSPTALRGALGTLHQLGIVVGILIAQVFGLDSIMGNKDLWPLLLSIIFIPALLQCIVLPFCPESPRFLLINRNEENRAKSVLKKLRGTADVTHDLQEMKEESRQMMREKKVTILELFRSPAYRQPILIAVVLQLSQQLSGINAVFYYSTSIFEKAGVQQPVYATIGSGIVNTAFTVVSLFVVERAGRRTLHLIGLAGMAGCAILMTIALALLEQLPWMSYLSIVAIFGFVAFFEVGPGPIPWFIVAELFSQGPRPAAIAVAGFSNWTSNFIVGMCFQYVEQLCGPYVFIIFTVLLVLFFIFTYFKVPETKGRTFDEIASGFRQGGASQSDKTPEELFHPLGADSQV

In the case of `COC(=O)CCCCOc1c(OC)cc(Cc2cnc(N)nc2N)cc1OC`, the inhibition is 11.2% in assay [1], 7.13% in assay [2] and 7.7% in assay [3].
In the case of `CC(C(=O)Nc1ccc(Br)cc1Br)N1CCN(C(=O)c2ccco2)CC1` (configuration not stated), the inhibition in assay [1] was -0.66%; in assay [2], 1.36%; in assay [3], 1.86%.
As for `O=C(Nc1ccc(-c2ccc(-c3nc4cc(C(F)(F)F)ccc4[nH]3)s2)cc1)c1c[nH]cn1`, the inhibition in assay [1] was determined as 3.09%; in assay [2], 7.24%; in assay [3] it was 8.27%.
`COc1ccc2nccc([C@@H](O)CN3CCC(NCc4cc5cc(Cl)ccc5[nH]4)CC3)c2c1`: the inhibition came out at 12.5% in assay [1], 28.1% in assay [2] and 2.75% in assay [3].

For the origin of these results see ChEMBL document CHEMBL3433997, “St. Jude Leishmania screening dataset” (2016).
